Structures are written as SMILES. Activity calls are given as the source filed them.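 The calls were made as follows, unless noted: active = primary screen active and over 50% activation in each of two duplicate runs; inactive = the rest.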

The first test relates to TRPC4 beta (transient receptor potential cation channel C4), mouse. The test is described as follows: TRPC4 cation channel opening, retest – cell-based, Fluo4 calcium, HEK293 TRPC4beta/mu-opioid, duplicates, 10 µM, confirmation (AID 2426;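 active = fluorescence ratio normalized to control raised more than 50% in primary screen plus both repeat runs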;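 as to activation: percent rise of integrated ratio over buffer wells lacking compound which define 0%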). The settings on record: Fluo4 calcium fluorescence, at 10 µM; hits give high values.
On to `CN(CCCNC(=O)CCCOc1cc(=O)n(C)c2ccccc12)Cc1ccccc1`, for which the result was inactive.
Same read-out and setting: in the case of `CCOc1ccccc1C(=O)NCCc1cnc[nH]1` it was “inactive”; in that of `Cc1ccccc1-n1c(=O)c2c(n3cnnc13)-c1ccccc1CC21CCCCC1`, “inactive”.
In the case of `CN(C)S(=O)(=O)N1CCC(CCCC2CCN(S(=O)(=O)N(C)C)CC2)CC1`, the outcome was inactive.
Consider `O=C(Nc1ccnn1C1CCN(Cc2cc3ccccc3[nH]2)CC1)C1CCOC1` (stereo not drawn), for which the result was inactive.
For the compound `C=CCOc1ccc(CN(C)Cc2nc3cc(C(F)(F)F)ccc3c(=O)[nH]2)cc1`, the result was inactive.
On the same count and under the same terms, in the case of `Cc1ccc(C(=O)C[n+]2cccc3cc(C)ccc32)cc1` it was “inactive”; in that of `CN(C)CCCN(C(=O)CCc1ccccc1)c1nc2ccc(F)cc2s1`, “inactive”.
On the same count and under the same terms, under `CC(=O)n1cc([C@@H]2C=C(C(=O)NCc3ccccc3)O[C@H](OCc3ccc(CO)cc3)C2)c2ccccc21` stands “inactive”; under `O=C(O)CCCN1C(=O)/C(=C\c2ccc(-c3nc4ccccc4s3)o2)SC1=S`, “inactive”; under `CCOCCCn1c(=S)[nH]c2cc(C(=O)NCCCN(CC)CC)ccc2c1=O`, “inactive”.
As to `O=C(NCc1ccccc1)c1ccc(S(=O)(=O)Nc2cccc(C(F)(F)F)c2)cc1`, the result was inactive.
Consider `CCOC(=O)C1CCCN(C(=O)CCCn2nnnc2CN2CCOCC2)C1` (stereo not drawn), for which the outcome was inactive.
In the case of `COc1cc(OC)c2c(-c3ccccc3)cc(=O)oc2c1C(CCN1CCCCC1)c1ccc(N(C)C)cc1` (stereo not drawn), the activation is 82% (active).
As for `CCCCCCCCCC[n+]1cccc2c3ccccc3ccc21`, the result was inactive.
Regarding `CC(C)NS(=O)(=O)c1ccc(NC(=O)C(C)Oc2ccc(C(=O)c3ccccc3)cc2)cc1` (stereo not drawn), the result was inactive.
For the compound `Cc1ccc(C(=O)NNC(=O)C2CSC3(C)CCC(=O)N23)cc1` (stereo not drawn), the outcome was inactive.
For `CCCc1nc2oc3c(NCCCN(C)C)ncnc3c2c2c1CCCC2`, the outcome was inactive.
On to `CCc1nc2ccccc2n1Cc1ccccc1F`, for which the result was inactive.
Turning to `O=C(Cc1ccccc1)Nc1cccc(NC(=O)c2cccs2)c1`, the outcome was inactive.
Consider `CCCCN(CC)CCCNC(=O)c1cc2cc3ccc(C)cc3nc2o1`, for which the outcome was inactive.
On the same count and under the same terms, under `O=C1C=CC(=O)N1CCNc1ncc(C(F)(F)F)cc1Cl` stands “inactive”; under `Cc1cc(NC(=O)CSCC(=O)Nc2ccc(Cl)c(C(F)(F)F)c2)no1`, “inactive”.
In the case of `Cc1ccc2c(c1)C1CN(C)CCC1N2C(=S)NC(=O)c1ccc(Br)cc1` (stereo not drawn), the result was inactive.
Regarding `CCc1nc2ccccc2n1Cc1ccc(F)cc1`, the result was inactive.
Same read-out and setting: under `CCN(CC)CCSc1nnc2c3ccccc3n(Cc3ccccc3)c2n1` stands “inactive”; under `CCN1C2=NCCCN2c2cc(C)c(C)cc21`, “inactive”; under `Cc1cc(C)c2c(=O)n(CC(=O)Nc3cccc(Cl)c3C)sc2n1`, “inactive”.
Still for that read-out and setting: under `COc1cc(C2(c3ccc(O)c(OC)c3)C(=O)Nc3c(C)cc(Br)cc32)ccc1O` stands “inactive”; under `COc1ccc(CC2(CO)CCN(C/C=C/c3ccccc3OC)CC2)cc1`, “inactive”.
As for `Cc1nn(-c2cc(C(F)(F)F)ccc2Cl)c2nc(C(Cl)(Cl)Cl)[nH]c(=O)c12`, the outcome was inactive.
Consider `Cc1ccc(C(=O)O)cc1N=Cc1cc(Br)cc(Br)c1O`, for which the outcome was inactive.
The same measure, in the same setting: in the case of `CCOc1ccc(N=CNc2ccc(OCC)cc2)cc1` it was “inactive”.
Regarding `CCN(CC)c1ncnc2sc3c(c12)CCC3`, the result was inactive.
In the case of `COc1ccc(NS(=O)(=O)c2ccc3ccccc3c2)c2ncccc12`, the result was inactive.
Same read-out and setting: under `CCN1CCN(CCC(=O)Nc2ccccc2OC)CC1` stands “inactive”; under `COc1cc(NC(=O)CSc2ncnc3sc4c(c23)CCC(C)C4)c(C(=O)O)cc1OC` (stereo not drawn), “inactive”.
For `Cc1[nH]nc(-c2ccc(O)cc2O)c1-c1nc2ccccc2s1`, the result was inactive.
As for `CC1CCC2C(C1)c1sc(=O)[nH]c1SC2(C)C` (stereo not drawn), the outcome was inactive.

For a further test, the system named is transient receptor potential cation channel C4 beta (TRPC4), mouse. The test is described as follows: TRPC4 cation channel opening, second retest – cell-based, second round, Fluo4, HEK293 TRPC4beta/mu-opioid, 1 µM, confirmation (AID 2461). The settings on record: Fluo4 calcium fluorescence, at 1 µM; hits give high values.
For the compound `CN(CCCNC(=O)CCCOc1cc(=O)n(C)c2ccccc12)Cc1ccccc1`, the result was inactive.
On to `CCOc1ccccc1C(=O)NCCc1cnc[nH]1`, for which the result was inactive.
On the same count and under the same terms, in the case of `Cc1ccccc1-n1c(=O)c2c(n3cnnc13)-c1ccccc1CC21CCCCC1` it was “inactive”; in that of `CN(C)S(=O)(=O)N1CCC(CCCC2CCN(S(=O)(=O)N(C)C)CC2)CC1`, “inactive”; in that of `O=C(Nc1ccnn1C1CCN(Cc2cc3ccccc3[nH]2)CC1)C1CCOC1` (stereo not drawn), “inactive”.
`C=CCOc1ccc(CN(C)Cc2nc3cc(C(F)(F)F)ccc3c(=O)[nH]2)cc1`: the result was inactive.
In the case of `Cc1ccc(C(=O)C[n+]2cccc3cc(C)ccc32)cc1`, the outcome was inactive.
On the same count and under the same terms, under `CN(C)CCCN(C(=O)CCc1ccccc1)c1nc2ccc(F)cc2s1` stands “inactive”; under `CC(=O)n1cc([C@@H]2C=C(C(=O)NCc3ccccc3)O[C@H](OCc3ccc(CO)cc3)C2)c2ccccc21`, “inactive”; under `O=C(O)CCCN1C(=O)/C(=C\c2ccc(-c3nc4ccccc4s3)o2)SC1=S`, “inactive”.
Consider `CCOCCCn1c(=S)[nH]c2cc(C(=O)NCCCN(CC)CC)ccc2c1=O`, for which the result was inactive.
Still for that read-out and setting: in the case of `O=C(NCc1ccccc1)c1ccc(S(=O)(=O)Nc2cccc(C(F)(F)F)c2)cc1` it was “inactive”.
The same measure, in the same setting: in the case of `CCOC(=O)C1CCCN(C(=O)CCCn2nnnc2CN2CCOCC2)C1` (stereo not drawn) it was “inactive”; in that of `COc1cc(OC)c2c(-c3ccccc3)cc(=O)oc2c1C(CCN1CCCCC1)c1ccc(N(C)C)cc1` (stereo not drawn), “inactive”; in that of `CCCCCCCCCC[n+]1cccc2c3ccccc3ccc21`, “inactive”.
Take `CC(C)NS(=O)(=O)c1ccc(NC(=O)C(C)Oc2ccc(C(=O)c3ccccc3)cc2)cc1` (stereo not drawn): the outcome was inactive.
`Cc1ccc(C(=O)NNC(=O)C2CSC3(C)CCC(=O)N23)cc1` (stereo not drawn): the result was inactive.
Still for that read-out and setting: under `CCCc1nc2oc3c(NCCCN(C)C)ncnc3c2c2c1CCCC2` stands “inactive”; under `CCc1nc2ccccc2n1Cc1ccccc1F`, “inactive”; under `O=C(Cc1ccccc1)Nc1cccc(NC(=O)c2cccs2)c1`, “inactive”.
Take `CCCCN(CC)CCCNC(=O)c1cc2cc3ccc(C)cc3nc2o1`: the outcome was inactive.
Still for that read-out and setting: in the case of `O=C1C=CC(=O)N1CCNc1ncc(C(F)(F)F)cc1Cl` it was “inactive”.
With `Cc1cc(NC(=O)CSCC(=O)Nc2ccc(Cl)c(C(F)(F)F)c2)no1`, the outcome was inactive.
In the case of `Cc1ccc2c(c1)C1CN(C)CCC1N2C(=S)NC(=O)c1ccc(Br)cc1` (stereo not drawn), the outcome was inactive.
Turning to `CCc1nc2ccccc2n1Cc1ccc(F)cc1`, the result was inactive.
Consider `CCN(CC)CCSc1nnc2c3ccccc3n(Cc3ccccc3)c2n1`, for which the outcome was inactive.
`CCN1C2=NCCCN2c2cc(C)c(C)cc21`: the outcome was inactive.
`Cc1cc(C)c2c(=O)n(CC(=O)Nc3cccc(Cl)c3C)sc2n1`: the outcome was inactive.
Still for that read-out and setting: under `COc1cc(C2(c3ccc(O)c(OC)c3)C(=O)Nc3c(C)cc(Br)cc32)ccc1O` stands “inactive”.
Take `COc1ccc(CC2(CO)CCN(C/C=C/c3ccccc3OC)CC2)cc1`: the outcome was inactive.
With `Cc1nn(-c2cc(C(F)(F)F)ccc2Cl)c2nc(C(Cl)(Cl)Cl)[nH]c(=O)c12`, the outcome was inactive.
Take `Cc1ccc(C(=O)O)cc1N=Cc1cc(Br)cc(Br)c1O`: the result was inactive.
Same read-out and setting: under `CCOc1ccc(N=CNc2ccc(OCC)cc2)cc1` stands “inactive”.
As to `CCN(CC)c1ncnc2sc3c(c12)CCC3`, the result was inactive.
With `COc1ccc(NS(=O)(=O)c2ccc3ccccc3c2)c2ncccc12`, the result was inactive.
For `CCN1CCN(CCC(=O)Nc2ccccc2OC)CC1`, the result was inactive.
On to `COc1cc(NC(=O)CSc2ncnc3sc4c(c23)CCC(C)C4)c(C(=O)O)cc1OC` (stereo not drawn), for which the outcome was inactive.
On to `Cc1[nH]nc(-c2ccc(O)cc2O)c1-c1nc2ccccc2s1`, for which the outcome was inactive.
Regarding `CC1CCC2C(C1)c1sc(=O)[nH]c1SC2(C)C` (stereo not drawn), the outcome was inactive.

The values are drawn from PubChem BioAssay.
